# Reference: ChEMBL document CHEMBL4513216, “Probing the Open Global Health Chemical Diversity Library for Multistage-Active Starting Points for Next-Generation Antimalarials” (ACS Infect Dis, 2020)
# Hit rate of the full screen: of about 68,000 compounds, about 2,700 (4%) showed an effect of 50% or more. This is one part of a sample in which strong results are shown more often than they occur.
# Tested on: Plasmodium berghei
# Experiment: Screen against P. berghei liver stage (PbLuc), transformed with Luciferase, at 2uM
# Type: functional, HepG2
# Conditions: tested at 2 uM
row,Structure (SMILES),INHIBITION
1,c1ccc(C(c2ccccc2)N2CCN(CCn3cncn3)CC2)cc1,35.54%
2,CCCS(=O)(=O)N1CCN(c2cc(-n3cnc(C)c3C)nc(C)n2)CC1,35.54%
3,NCCN1CCC(c2nnc(Cn3ccnc3)n2C2CC2)CC1,52.08%
4,CC(C)Nc1cc(N2CCC(n3cc(C4CCCC4)nn3)CC2)ncn1,-1.21%
5,COCCN(Cc1nccs1)C(=O)c1cc(-c2ccc(C)s2)n[nH]1,31.51%
6,CNC(=O)N1CC[C@H]2N(C)CC[C@@]2(C(=O)Nc2ccccc2)CC1,62.13%
7,Cc1cc(C)nc(N2CCOC(C)(C(=O)N(C)C)C2)n1 (stereo not given),19%
8,CNc1oc(-c2cc(S(=O)(=O)N3CCCC3)c(C)o2)nc1C#N,-49.59%
9,CN(C)c1cc(CNC(=O)c2cnccn2)ccn1,-14.75%
10,Cc1nccn1-c1ccc(NC(=O)C2CCCN2Cc2ccoc2)cc1 (stereo not given),29.13%
11,Cc1ccc(-c2cc(CN3CCCC(Cn4cncn4)C3)on2)cc1 (stereo not given),-23.18%
12,COc1ncc(C2(O)CCN(Cc3ccc(F)c(F)c3)CC2)c(OC)n1,10.83%
13,Cc1ccc(C(=O)NCCC2CCN(C)CC2)cc1N(C)S(C)(=O)=O,36.05%
14,CS(=O)(=O)Cc1nc(CN2CCc3ccccc3CC2)cs1,41.05%
15,Cc1ccccc1CN1CCC2(CC1)CN(S(=O)(=O)c1ccccc1)C2,43.51%
16,CCc1nc2ccccc2c(=O)n1CC1(O)CCN(S(C)(=O)=O)CC1,-37.18%
17,CCc1ncnc2c1CCN(S(=O)(=O)c1ccccc1)CC2,5.44%
18,C1CCC(c2nnc3sc(C4CCCO4)nn23)C1 (stereo not given),-11.31%
19,CC(c1ccccc1)N(C)C(=O)CN1CCCc2cc(F)cc(F)c21 (stereo not given),27.52%
20,CCc1ccc(NS(=O)(=O)C=c2[nH]c(=O)n3cccc3c2=O)cc1,-1.14%
21,CCNC(c1cccnc1)c1ccc(F)cc1F (stereo not given),53.98%
22,O=C(O)c1cc(C2CC2)nc2c(Cl)cnn12,0.89%
23,Cc1nc(CN(C)C2CCN(Cc3nc4ccccc4s3)C2)no1 (stereo not given),-75.02%
24,COCCNc1ncc(-c2cccc(OC)c2)c(-c2nccn2C)n1,54.87%
25,CN1[C@H](CN2CCCC2)C[C@@H]2CN(C(=O)Cc3cccs3)CC[C@@H]21,10.62%
26,COCCCNC(=O)c1c(-n2cnnn2)sc2c1CCC2,-0.44%
27,COc1c(CNC(C)C(=O)NC2CCCC2)c(C(C)C)nn1C (stereo not given),3.59%

row,Structure (SMILES),INHIBITION
1,c1ccc(C(OCCNC2CCc3ncnn3C2)c2ccccc2)cc1 (stereo not given),64.71%
2,O=C(NC[C@H]1C[C@@H]2CN(C(=O)c3ccco3)C[C@@H]2O1)c1ccsc1,34.93%
3,COc1ccccc1-c1cc(C(F)(F)F)c2c(C)nn(CC(=O)O)c2n1,31.51%
4,Cc1cccc(C(=O)N2CCc3c(CN(C)C)nn(C)c3C2)n1,-27.08%
5,Cc1ccsc1-c1nccn1CCS(C)(=O)=O,38.1%
6,O=C(NC1CC1)c1ccc2ccc(N3CCN(CC4CC4)CC3)n2c1,-36.7%
7,CCn1ncc2c1CCCC2NCc1ccc2c(c1)CCO2 (stereo not given),-7.81%
8,CCN(C(=O)Nc1cccnc1OC)C1CC1,-14.3%
9,N#CCCN1CC(O)CN(C(=O)c2cccc(C(F)(F)F)c2)CC1=O (stereo not given),24.52%
10,CCn1c(CC2CCN(S(=O)(=O)c3cccc(C)c3)CC2)nn(C)c1=O,38.96%
11,Cc1occc1C(=O)NCC(O)c1ccc(Cl)s1 (stereo not given),43.44%
12,Cc1cccc(S(=O)(=O)N2C[C@@H]3C[C@@H](c4nc(C)no4)O[C@@H]3C2)c1,0.8%
13,CC(=O)c1cn(CC(=O)NC(C(=O)O)C(C)C)c2ccccc12 (stereo not given),-7.53%
14,COc1nccc(N2CC[C@H](N3CCOCC3)[C@H](CCCO)C2)c1C#N,-47.16%
15,c1cnc(N2C[C@H]3CCN(Cc4ccncc4)C[C@H]3C2)nc1,-20.87%
16,Cc1ccc(O)c(CNCC2CCCN2c2cccnn2)n1 (stereo not given),24.88%
17,CN(Cc1cccnc1)C[C@@H]1OC[C@H]2CN(Cc3ccco3)CC[C@H]21,10.53%
18,O=C(C1CC1)N1CC2(CCNCC2)C1,60.6%
19,Cc1ccsc1CNCc1c(C(C)C)nn(C)c1N1CCOCC1,-28.5%
20,Cc1nnc(CN2CCC(Oc3ccc(F)cc3)CC2)o1,-4.89%
21,Cc1cccc(CNC2CC3(CCN(CCO)CC3)c3ccccc32)n1 (stereo not given),34.02%
22,O=C(c1c[nH]cn1)N1CCCn2c(nnc2Cn2cccc2)C1,26.44%
23,COc1cccc(-c2ncc(CN3C[C@H]4CC[C@@H](C3)N(C)C4=O)s2)c1,38.87%
24,COc1ccc2c(c1)CC(C1CCOCC1)N(C(=O)c1ccn(C)n1)C2 (stereo not given),15.61%
25,CN(C)CCOCc1cncc2c1CCN(Cc1ccccn1)C2,56.21%
26,CC(C)(O)CN1CCN(C(=O)c2cccn2Cc2ccccc2)CC1,-36.56%
27,O=C(NCCc1ccncc1)[C@H]1C[C@@H]2CCN(c3nncs3)C[C@H]2O1,62.15%

row,Structure (SMILES),INHIBITION
1,O=C(C1CC1)N1CCC2(COCc3cnc(N4CCOCC4)nc32)C1 (stereo not given),29.95%
2,COc1cc2c(nn1)CCN(Cc1nc(Cc3ccccc3)no1)C2,48.93%
3,CNc1nc(CNC(=O)Nc2cccc(C)c2Cl)cs1,15.4%
4,CCc1nc(CN2CCCN(c3ncnc4sccc34)CC2)no1,37.75%
5,CC(C)C(=O)NS(=O)(=O)c1ccc(F)c(C(F)(F)F)c1,18.82%
6,COc1ccnc(N2CCN(C(=O)c3csc(C)n3)CC2)n1,-2.99%
7,Cc1ccc(CN2CCOC3(COCCN(C(C)C)C3)C2)s1 (stereo not given),-9.22%
8,Cc1cccc(CN2C[C@@H]3CC[C@H]2CN(Cc2[nH]cnc2C)C3)n1,25.68%
9,Cc1cc(C(=O)NCCC(=O)N2CCCc3ccccc32)no1,12.39%
10,Cc1cc(C)n(CC2CCN(CC(O)COc3ccccc3)CC2)n1 (stereo not given),-1.96%
11,O=C(NC1CCN(c2cc(-n3ccnc3)ncn2)CC1)c1ccncc1,29.19%
12,CC[C@@H]1N(CC2CC2)CCC[C@]12CCC(=O)N2,10.49%
13,Cc1ccc2c(c1)C(=O)NCC1(CCN(C(=O)c3scnc3C)CC1)O2,-2.31%
14,COCc1nc(C(=O)NS(=O)(=O)c2ccc(Cl)cc2F)cs1,-7.88%
15,Cc1noc([C@@H]2C[C@H]3OCC[C@H]3N(Cc3ccoc3)C2)n1,51.26%
16,Cc1cnc(N2CCCC3(COCCN(c4ccc(C)nn4)C3)C2)nc1 (stereo not given),20.21%
17,O=C(CN1CCCC1c1nc2cc(F)ccc2[nH]1)NCc1ccccn1 (stereo not given),57.75%
18,CC(C)c1ccc(OCC(=O)N(C)C)cc1,-32.48%
19,CN(Cc1ccccc1O)C(=O)NC1CCCN(c2ncccn2)C1 (stereo not given),-12.48%
20,COCCCN1CCN(C(=O)C(c2cccc(F)c2)N(C)C)CC1 (stereo not given),60.13%
21,OCCNc1cc(-c2ccccc2)ncn1,-7.01%
22,COc1cccc(S(=O)(=O)NC(=O)COC2CCCCC2)c1,-1.02%
23,COc1ncccc1CNC(=O)NCCNS(C)(=O)=O,6.3%
24,CCN(C(=O)CNc1cc(C)c(F)cc1C(N)=O)C1CC1,-31.4%
25,COc1cc(N2C[C@@H]3COC[C@]3(COc3cccnc3)C2)ncn1,-38.72%
26,O=C(c1cc(F)cc(F)c1)N1C[C@H]2CNC[C@H]2C1,51.81%
27,CCCc1cc(N2CCCC2Cn2nc(C)nc2C)n2ncnc2n1 (stereo not given),19.39%

row,Structure (SMILES),INHIBITION
1,Cc1cc(C(=O)N(C)C)nc(C2(C)CCCN2c2ccccc2)n1 (stereo not given),9.9%
2,Cc1ccc2nc(C)c(C)c(C(=O)NCCCn3ccnn3)c2c1,56.21%
3,CSCC(C)(O)CNS(=O)(=O)c1cccc(Cl)c1 (stereo not given),56.89%
4,Cc1csc([C@@H]2C[C@H]3CN(c4ncc(F)cn4)C[C@H]3O2)n1,19.01%
5,CC(CCc1ccco1)NC(=O)Nc1cc(C(F)(F)F)c[nH]c1=O (stereo not given),57.95%
6,Cc1nn(CC(=O)O)c(C)c1NS(=O)(=O)c1cc2ccccc2s1,-38.97%
7,Nc1cc2c(nn1)CCN(C(=O)c1csc(-c3ccccc3)n1)C2,29.13%
8,N#Cc1ccccc1CN1C[C@H]2CC[C@@H](C1)N(CC1CCC1)C2=O,-39.43%
9,CC(C)(C)c1cc(C[C@H]2CNCC[C@H]2CC(=O)N2CCCCC2)no1,-13.88%
10,CN(C)C1CCCN(C(=O)NCCC(C)(C)C)C1 (stereo not given),28.95%
11,O=C(N1CCCC1)N1C[C@H]2CCC[C@@]2(COCc2ccccn2)C1,5.44%
12,COc1ccc(OC)c(CNC(=O)N2CCC(n3cncn3)CC2)c1,3.06%
13,COc1ccc(C(CC(=O)O)NC(=O)c2cc(C)on2)cc1 (stereo not given),73.09%
14,CC1CCN(CC(O)CNc2ccccn2)CC1 (stereo not given),39.95%
15,CCc1noc(C(C)N(C)CC(=O)Nc2ccc(Br)cc2C)n1 (stereo not given),53.57%
16,O=C(CCCn1cncn1)N1CCCC1c1nc(-c2ccccc2)no1 (stereo not given),48.21%
17,Cc1cnn(CC2CCCN2c2ncnc3ccsc23)c1 (stereo not given),53.33%
18,Cc1ccc(NC(=O)C2=CN=S=N2)cc1,25.51%
19,CNS(=O)(=O)c1ccc(CNC(=O)c2cccc(C)n2)cc1,-9.17%
20,CCn1nc(C)c2ncnc(N(C)Cc3ccco3)c21,46.92%
21,Cc1cc(OCC(=O)NS(=O)(=O)c2c(C)noc2C)ccc1Cl,-12.48%
22,Cn1nc(-c2cccs2)cc1[C@H]1CN2CC[C@H]1C[C@@H]2CNS(C)(=O)=O,40.83%
23,CCC1CN(CC(=O)NCCC#N)CCO1 (stereo not given),21.72%
24,CN(C)C(=O)CN1CCOCC2(CCN(CC3CCOC3)CC2)C1 (stereo not given),82.53%
